IL-1B inflam inh = qHTS for Inhibitors of Inflammasome Signaling: IL-1-beta AlphaLISA Primary Screen. AID 743279, 2014. activity change, % at 57.5 µM. hit rate 4.7% among 360,000. THP-1 LPS/ATP IL-1B secretion, AlphaLISA, 16 h; stronger effect = lower value; in the data active means activity change below about -50%; inconclusive means mostly about -30% to -49%; further: on the % scale 0 is the no-effect control and ±100 the full control effect
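THP-1 cells pretreated 1 hr with compounds (up to 57.5 uM final), then stimulated with LPS (250 ng/mL final) plus ATP (1.25 mM final); secreted IL-1B measured by AlphaLISA after 16 hr, decreased signal indicating inhibition.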
TDP1 cell CPT = qHTS for Inhibitors of human tyrosyl-DNA phosphodiesterase 1 (TDP1): qHTS in cells in presence of CPT; chicken DT40 Tdp1-/-;hTDP1 cells + 20 nM CPT, ATP luminescence, 48 h; Potency, µM (doses to about 46.2 µM), inactives show top-dose activity change, negative = growth inhibition, most hits filed as inhibitors; hit rate 12% among 420,000; further: potency means the concentration at half of the fitted maximal effect; on the % scale 0 is the no-effect control and ±100 the full control effect; nearly all actives have a fitted effect of over 55% in size
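Chicken DT40 Tdp1-/- cells complemented with human TDP1, 400 cells/well, exposed to compounds plus 20 nM camptothecin for at least 48 h at 37 C; viability read as ATP content by CellTiter-Glo luminescence.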
D3 antag = qHTS of D3 Dopamine Receptor Antagonist: qHTS; D(3) dopamine receptor (Homo sapiens), P35462; D3R cells, DiscoveRx beta-arrestin luminescence, antagonist mode; stronger effect = lower value; max response, negative = inhibition, %; hit rate 2.5% among 360,000; AID 652054, 2013; in the data active means max response below about -50%; inconclusive means no clear call, values can overlap the other calls; further: on the % scale 0 is the no-effect control and ±100 the full control effect
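Cells expressing the human receptor were seeded at 1500 cells/well, incubated overnight at 37 degrees C in 5% CO2, then exposed to library compounds with dopamine controls for 90 minutes at 37 degrees C before luminescent detection.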
DT40 TDP1 no CPT = qHTS for Inhibitors of human tyrosyl-DNA phosphodiesterase 1 (TDP1): qHTS in cells in absence of CPT; hit rate 15% among 420,000; Potency, µM (top dose mostly 46.2 µM), for the others: at the highest dose activity change, negative = growth inhibition, hits mostly inhibitors; DT40 Tdp1-/- hTDP1 cells, no CPT, ATP luminescence, 48 h; AID 686978, 2013; further: potency means the concentration at half of the fitted maximal effect; on the % scale 0 is the no-effect control and ±100 the full control effect; nearly all actives have a fitted effect of over 55% in size
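Cells were dispensed at 400 per well, compounds added by pin tool, plates incubated ≥48 hr at 37 °C, then CellTiter-Glo added for 30 min at room temperature before luminescence reading. Line: DT40 Tdp1-/- complemented with hTDP1; camptothecin omitted.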
ClpP mod = qHTS Assay for Activators of ClpP. ATP-dependent Clp protease proteolytic subunit (Bacillus subtilis (strain 168)), P80244. purified B. subtilis ClpP, FRET peptide cleavage, 20 min. Potency, µM (series often up to 57.5 µM), without a hit: at the top dose activity change, negative = active. hit rate 1.9% among 340,000; active means well fitted falling curve with a large enough effect; inconclusive means small, poorly fitted or top-dose-only effect; inactive means no such curve, though single readings can be large or run the other way; further: potency means the concentration at half of the fitted maximal effect; the source files actives as falling curves though it sought activators and does not explain the sign; nearly all actives have a fitted effect of over 65% in size
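Buffer: 100 mM Tris/HCl pH8, 100 mM KCl, 0.05% low protease BSA, 2.5% glycerol, 0.01% Tween-20. ClpP 10 microg/mL final; 20 min RT; delta FRET normalized to ADEP and DMSO controls.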
D3 ag = qHTS of D3 Dopamine Receptor Agonist: qHTS. D(3) dopamine receptor (Homo sapiens), P35462. D3R DiscoveRx beta-arrestin cells, luminescence, 90 min. max activation, %. hit rate 0.58% among 410,000. AID 652048, 2013; in the data active means max activation above about 30%; further: 0% is about no effect
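Agonist-mode cell screen: cells plated at 1500/well and incubated overnight at 37 °C, then exposed to library compounds for 90 min at 37 °C. Detection reagent was added for 30–60 min at room temperature, and luminescence was read.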
An asterisk follows results filed as active; ? = inconclusive; nt = not tested or not shown; ! = a repeat was not active; [ ] = dose if it differs, or a comment. Most compounds without a hit are left out; they make up all but 21% or so of the library. Unless noted, the call rests on the fitted dose curve; in most records, active means well fitted inhibition curve with a large enough effect; inconclusive means small, poorly fitted or top-dose-only effect; inactive means flat fitted curve, though single readings scatter.

SMILES	IL-1B inflam inh	TDP1 cell CPT	D3 antag	DT40 TDP1 no CPT	ClpP mod	D3 ag
Cc1ccc(Cl)cc1NC(=O)c1ccc2snnc2c1	nt	-17%	nt	-8%	0%	6
Cc1ccc(-n2nc3c(c2NC(=O)C(C)C)CS(=O)(=O)C3)cc1	19	4%	-3	3%	0%	4
COC(=O)c1cn(CCOc2ccccc2F)c2ccccc12	-19	-27%	49	-8%	-3%	0
O=C(NC1CC1)c1cccc(NC(=O)C2CCN(S(=O)(=O)c3cccc(C(F)(F)F)c3)CC2)c1	-2	?	9	?	-2%	-7
COc1ccc(NC(=O)Cn2c(=O)n(C(C)C)c(=O)c3oc4ccccc4c32)cc1Cl	nt	?	nt	16µM*	-3%	16
NC(=O)c1cc2ccc(O)cc2oc1=NCc1ccccc1	-11	18µM*	21	?	?	5
COc1cccc(NC(=O)C2CCN(c3nc4ccccc4nc3C(F)(F)F)CC2)c1	nt	23µM*	nt	15µM*	1%	32*
c1ccc(NN(Cc2cnccn2)c2ccccc2)cc1	-14	-23%	20	?	1%	4
Cc1ccc(-c2ccc3c(c2)O[C@H](CN(C)C(=O)CC2CC2)[C@H](C)CN([C@@H](C)CO)S3(=O)=O)cc1	-1	-6%	3	-23%	-3%	4
CC(=O)Nc1ccc(-c2cn3cc(C)ccc3n2)cc1	-19	9%	?	4%	?	-10
Cc1cc2nc(NCCCO)n(CC(=O)c3cc(C(C)(C)C)c(O)c(C(C)(C)C)c3)c2cc1C	-51*	16µM*	2	23µM*	0%	-20
CC(=O)N1CCCN(Cc2cn(-c3cc(C)ccc3C)nc2-c2ccccc2)CC1	22	18µM*	2	?	nt	-7
c1ccc(-c2ccc3[nH]ccc3c2)cc1	-3	?	0	?	-24%	8
O=C(/C=C/c1ccc(Br)cc1)c1ccco1	-108*	7.3µM*	-29	16µM*	nt	-13
COc1cccc(N(C(=O)c2sc(C)nc2C)C(C(=O)NCC2CCCO2)c2ccccc2)c1 (stereo not drawn)	25	11%	11	-29%	0%	-15
O=C(NCc1ccc(Cl)cc1)C(=O)NCC(c1ccco1)S(=O)(=O)c1cccs1 (stereo not drawn)	nt	?	nt	?	1%	3
CN(CC(=O)Nc1ccc(Cl)c(C(F)(F)F)c1)C(=O)CCCc1nc2ccccc2c(=O)[nH]1	5	12µM*	21	12µM*	0%	4
O=C(N/N=C/c1cn(-c2ccccc2)nc1-c1cc2ccccc2o1)c1ccccc1Br	1	4.6µM*	3	15µM*	1%	-27
Cc1ccc(-n2nnnc2SCC(=O)c2c(N)n(CC(C)C)c(=O)n(C)c2=O)cc1	30	0%	12	-6%	-1%	12
CN(C)c1cc[n+](CC(=O)Nc2c(Cl)cc(Cl)cc2Cl)cc1	-26	7.3µM*	9	6.5µM*	nt	-10
COc1ccc(NC(=O)CCS(=O)(=O)c2cccc3nonc23)cc1Cl	-12	?	-1	-16%	0%	-7
CCCOc1cccc(C2c3c(oc4ccc(F)cc4c3=O)C(=O)N2c2nc(C)c(C(C)=O)s2)c1 (stereo not drawn)	nt	13µM*	nt	15µM*	-5%	5
CCc1cc2c(SCC(=O)N3CC(=O)Nc4ccccc43)ncnc2s1	0	?	9	?	-3%	2
CC1(C)Cc2c(sc(NC(=O)c3ccc(C(=O)c4ccccc4)cc3)c2C(N)=O)C(C)(C)N1	-102*	?	-50*	?	16%	-11
Cc1c(-c2ccc(OCCN3CCCCC3)cc2)c(=O)oc2ccc3ccccc3c12	28	10%	3	-20%	-12%	-3
SMILES	IL-1B inflam inh	TDP1 cell CPT	D3 antag	DT40 TDP1 no CPT	ClpP mod	D3 ag
COc1cc(/C=C/C(=O)Nc2cccc(S(=O)(=O)NC3=NCCCCC3)c2)ccc1OCC#N	-56*	?	-19	26µM*	-1%	-5
CCC(CC)NC(=O)c1cccc(NC(=O)C(C)C)c1	34	0%	11	-16%	nt	-4
CSc1ccc(C(=O)C2CCCN(C(=O)c3nn(C)c(=O)c4ccccc34)C2)cc1 (stereo not drawn)	-18	?	24	16µM*	nt	8
Cn1c(=O)n(Cc2ccccc2)c(=O)c2c1nc1n2CCN1c1ccccc1	nt	-12%	nt	-16%	-10%	-8
Cc1ccc(S(=O)(=O)N2CCCN(C(=O)c3cc4ccccc4[nH]3)CC2)cc1	-61*	2%	-8	?	nt	-9
O=C(NN1C(=O)/C(=C/C=C/c2ccco2)SC1=S)c1ccncc1	-10	-20%	1	-4%	nt	6
COC(=O)c1cccc2c1-c1ccccc1/C2=N\NC(N)=O	?	?	5	15µM*	0%	-15
COC(=O)[C@]1(C)CCC[C@@]2(C)C3CC[C@@]4(C)C[C@]3(CCC21)CC(=O)N4Cc1ccc(OC)cc1 (stereo partly drawn)	?	12µM*	-5	6.5µM*	0%	-8
COc1ccc(Cn2c(SCc3ccc(C(=O)NC4CCCCC4)cc3)nc3cccnc32)cc1	nt	?	nt	15µM*	5%	-18
Cc1c(C(=O)NCC2(N3CCCCC3)CCCC2)cnn1-c1nccc(-c2ccccc2F)n1	nt	0%[9.04 µM]	nt	-7%	nt	nt
Cc1nc(C)c(CC(=O)N2CCOc3ccc(CN4CCOCC4)cc3C2)s1	nt	-2%[9.04 µM]	nt	?	nt	nt
COc1cc2ccccc2cc1C(=O)Nc1ccc2oc(-c3ccc(F)cc3Cl)nc2c1	nt	-14%	nt	-10%	-19%	4
O=C(Nc1ccc(Cl)cc1)c1ccc(CN2CCc3ccccc3C2)cc1	-10	?	-16	-11%	1%	-22
O=C(O)c1cc(S(=O)(=O)O)ccc1O	-3	-2%	-4	?	20µM*	3

Bioassay records (PubChem)
